Experimental data taken from PubChem BioAssay AID1159580 (chemical genetic matrix, 2015).
The whole screen tested about 5,500 compounds, of which about 2,000 (36%) were called active. Inconclusive results (about 18%) are left out. No stated cut-off is given here; in the data, active means normalized growth mostly below about 0.91 (no sharp cut-off); inconclusive means no clear call, values can overlap the other calls; inactive means mostly above about 0.92. The list shows a part of the results.

Experiment: chemical genetic growth profiling, strain panel (AID 1159580);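 further: tested at 20 µM; growth read once vehicle control cultures reached saturation at 30 °C; 1 = growth at the plate median or of vehicle wells; lower values mean less growth of the strain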
Conditions: S. cerevisiae deletion strains, growth OD
[1] = locus YAL040C, strain CLN3, active compounds read low
[2] = locus YER002W, strain NOP16, active compounds read low
[3] = locus YNL175C, strain NOP13, active compounds read low
[4] = locus YNL197C, strain WHI3, active compounds read low
[5] = locus YNL224C, strain SQS1, active compounds read low
[6] = locus YOR083W, strain WHI5 (second series), active compounds read low

Measured: normalized growth

CN(C)CCCC1(c2ccc(F)cc2)OCc2cc(C#N)ccc21 (centres undefined)
inactive: locus YAL021C, strain ccr4, active compounds read low 0.999 | locus YAL026C, strain drs2, active compounds read low 0.995 | locus YAL030W, strain snc1, active compounds read low 0.987 | [1] 0.984 | locus YBL061C, strain skt5, active compounds read low 0.991 | locus YBR009C, strain hhf1, active compounds read low 0.979 | locus YBR023C, strain chs3, active compounds read low 0.987 | locus YBR171W, strain sec66, active compounds read low 0.983 | locus YBR231C, strain swc5, active compounds read low 0.981 | locus YBR279W, strain paf1, active compounds read low 0.979 | locus YCL011C, strain gbp2, active compounds read low 0.99 | locus YCL016C, strain dcc1, active compounds read low 0.997 | locus YCL061C, strain MRC1, active compounds read low 0.987 | locus YCL069W, strain vba3, active compounds read low 0.992 | locus YCR088W, strain abp1, active compounds read low 0.983 | locus YDL005C, strain med2, active compounds read low 0.985 | locus YDL040C, strain nat1, active compounds read low 0.985 | locus YDR001C, strain nth1, active compounds read low 0.981 | locus YDR069C, strain doa4, active compounds read low 0.983 | locus YDR137W, strain rgp1, active compounds read low 0.991 | locus YDR159W, strain sac3, active compounds read low 0.985 | locus YDR195W, strain ref2 0.946 | locus YDR297W, strain sur2, active compounds read low 0.993 | locus YDR334W, strain swr1, active compounds read low 0.983 | locus YDR335W, strain msn5, active compounds read low 0.991 | locus YDR392W, strain spt3, active compounds read low 0.894 | locus YEL003W, strain gim4, active compounds read low 0.987 | locus YEL037C, strain rad23, active compounds read low 1 | locus YEL061C, strain CIN8 (second series), active compounds read low 0.986 | [2] 0.994 | locus YER015W, strain faa2, active compounds read low 0.985 | locus YER016W, strain bim1, active compounds read low 0.985 | locus YER111C, strain swi4, active compounds read low 0.983 | locus YER155C, strain BEM2 (second series), active compounds read low 0.944 | locus YFR010W, strain ubp6, active compounds read low 0.976 | locus YGL167C, strain pmr1, active compounds read low 0.99 | locus YGL173C, strain kem1, active compounds read low 0.989 | locus YGL227W, strain vid30, active compounds read low 0.989 | locus YGL240W, strain doc1, active compounds read low 0.97 | locus YGL253W, strain hxk2, active compounds read low 0.993 | locus YGR229C, strain SMI1, active compounds read low 1.01 | locus YHR013C, strain ard1, active compounds read low 0.975 | locus YHR027C, strain rpn1, active compounds read low 0.985 | locus YHR030C, strain SLT2, active compounds read low 1.02 | locus YHR079C, strain IRE1, active compounds read low 1.03 | locus YHR142W, strain chs7, active compounds read low 1 | locus YJL092W, strain hpr5, active compounds read low 0.995 | locus YJL095W, strain BCK1 (second series), active compounds read low 0.989 | locus YJL095W, strain BCK1, active compounds read low 1.03 | locus YJL115W, strain asf1, active compounds read low 0.985 | locus YJL129C, strain trk1, active compounds read low 1 | locus YJL154C, strain vps35, active compounds read low 0.989 | locus YJL164C, strain tpk1, active compounds read low 0.987 | locus YJL166W, strain qcr8, active compounds read low 1 | locus YJL187C, strain SWE1, active compounds read low 0.987 | locus YJR066W, strain TOR1, active compounds read low 0.998 | locus YKL160W, strain elf1, active compounds read low 1 | locus YKR026C, strain gcn3, active compounds read low 0.96 | locus YKR091W, strain srl3, active compounds read low 0.991 | locus YLL001W, strain dnm1, active compounds read low 0.994 | locus YLL026W, active compounds read low 0.986 | locus YLL041C, strain sdh2, active compounds read low 0.992 | locus YLR027C, strain aat2, active compounds read low 0.98 | locus YLR113W, strain HOG1, active compounds read low 1.01 | locus YLR221C, strain rsa3, active compounds read low 1 | locus YLR258W, strain gsy2, active compounds read low 0.98 | locus YLR262C, strain YPT6 (second series), active compounds read low 1.05 | locus YLR320W, strain mms22, active compounds read low 0.993 | locus YLR342W, strain FKS1, active compounds read low 0.999 | locus YLR357W, strain rsc2, active compounds read low 0.952 | locus YLR370C, strain arc18, active compounds read low 0.989 | locus YLR384C, strain iki3, active compounds read low 0.98 | locus YML120C, strain ndi1, active compounds read low 0.978 | locus YMR058W, strain fet3, active compounds read low 0.993 | locus YMR125W, strain sto1, active compounds read low 0.951 | locus YMR129W, active compounds read low 0.999 | locus YMR205C, strain PFK2, active compounds read low 0.946 | locus YMR231W, strain pep5, active compounds read low 0.984 | locus YMR263W, strain SAP30, active compounds read low 0.962 | locus YNL071W, strain lat1, active compounds read low 0.99 | locus YNL153C, strain GIM3, active compounds read low 0.997 | [3] 1 | locus YNL183C, strain NPR1, active compounds read low 1 | [4] 1 | locus YNL209W, strain ssb2, active compounds read low 0.992 | [5] 1.02 | locus YNL248C, strain rpa49, active compounds read low 0.99 | locus YNL322C, strain KRE1 (second series), active compounds read low 0.986 | locus YNR049C, strain mso1, active compounds read low 0.982 | locus YOR001W, strain rrp6, active compounds read low 0.987 | locus YOR070C, strain gyp1, active compounds read low 0.985 | locus YOR080W, strain dia2, active compounds read low 0.99 | [6] 1.01 | locus YOR083W, strain WHI5, active compounds read low 0.999 | locus YOR106W, strain vam3, active compounds read low 1.01 | locus YOR231W, strain MKK1, active compounds read low 1.03 | locus YOR265W, strain rbl2, active compounds read low 0.987 | locus YOR270C, strain vph1, active compounds read low 0.996 | locus YOR290C, strain snf2, active compounds read low 0.985 | locus YPL051W, strain arl3, active compounds read low 0.997 | locus YPL078C, strain atp4, active compounds read low 1 | locus YPL106C, strain sse1, active compounds read low 0.959 | locus YPL240C, strain hsp82, active compounds read low 1 | locus YPL256C, strain CLN2, active compounds read low 1.04

COc1cc(CC(=O)O)ccc1O
inactive: locus YAL013W, strain DEP1, active compounds read low 1 | [1] 1.07 | locus YCL061C, strain MRC1 (second series), active compounds read low 0.989 | locus YDR150W, strain NUM1, active compounds read low 0.992 | locus YDR363W, strain ESC2, active compounds read low 0.982 | [2] 0.97 | locus YGR078C, strain PAC10, active compounds read low 0.986 | locus YMR307W, strain GAS1, active compounds read low 1.01 | [3] 0.967 | [4] 0.977 | [5] 0.985 | locus YNL322C, strain KRE1, active compounds read low 0.987 | [6] 0.942 | locus YPL055C, strain LGE1, active compounds read low 0.995 | locus YPL241C, strain CIN2, active compounds read low 0.991
